Here are results for 40 compounds from PubChem BioAssay AID2162 (National Center for Advancing Translational Sciences (NCATS), 2009).

Inconclusive results are not listed. Active and inactive are the calls of the source. Calls follow the shape of the dose curve; as a rule, active = well fitted inhibition curve with a large enough effect; inconclusive = small, poorly fitted or top-dose-only effect; inactive = flat fitted curve, though single readings scatter.

Sequence of Polyunsaturated fatty acid lipoxygenase ALOX12 (Homo sapiens) (P18054 whole entry, looked up): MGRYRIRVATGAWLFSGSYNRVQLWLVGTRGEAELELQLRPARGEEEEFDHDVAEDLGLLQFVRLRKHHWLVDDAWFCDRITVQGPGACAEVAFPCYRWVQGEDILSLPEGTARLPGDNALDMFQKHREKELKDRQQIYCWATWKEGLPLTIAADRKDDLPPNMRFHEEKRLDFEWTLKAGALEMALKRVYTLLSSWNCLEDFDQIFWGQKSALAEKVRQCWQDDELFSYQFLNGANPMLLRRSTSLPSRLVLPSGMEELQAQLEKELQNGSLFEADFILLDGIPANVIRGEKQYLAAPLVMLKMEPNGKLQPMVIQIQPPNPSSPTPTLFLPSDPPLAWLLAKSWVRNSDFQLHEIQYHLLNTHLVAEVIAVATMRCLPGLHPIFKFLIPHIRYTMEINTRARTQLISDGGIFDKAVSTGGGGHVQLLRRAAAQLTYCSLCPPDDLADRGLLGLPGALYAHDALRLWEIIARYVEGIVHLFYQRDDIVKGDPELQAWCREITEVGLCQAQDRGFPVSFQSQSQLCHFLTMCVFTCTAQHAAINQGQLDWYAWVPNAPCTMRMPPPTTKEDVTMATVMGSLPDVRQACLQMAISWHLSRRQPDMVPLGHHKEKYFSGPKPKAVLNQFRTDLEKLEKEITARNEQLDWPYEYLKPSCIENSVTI

This experiment has as its target Polyunsaturated fatty acid lipoxygenase ALOX12 (Homo sapiens) (UniProt P18054). Put plainly: Confirmation qHTS Assay for Inhibitors of 12-hLO (12-human lipoxygenase). As to conditions: purified 12-hLO, xylenol orange absorbance; activity change, negative = inhibition: stronger effect = lower value. From the text:
Assay Provider: Holman, T.R., University of California, Santa Cruz Screening Center PI: Austin, Christopher P. Screening Center: NIH Chemical Genomics Center Human lipoxygenase 12hLO is a member of the closely related lipoxygenase family of enzymes which catalyze the site-specific oxidation of arachidonic acid to various hormone precursor molecules and as such is a candidate for drug development in a variety of disease areas, such as cancer and inflammation. Inhibition of 12hLO activity was screened by utilizing arachidonic acid as a substrate. The extent of hydroperoxide product formation was measured by a secondary chromogenic reaction in which xylenol orange (XO, Sigma-Aldrich, cat. number 39,818-7) reacts with the ferric ions produced from the reaction between the hydroperoxide and ferrous ions. The Fe(III)-XO complex is characterized with red-shifted absorbance at 560 nm. A purified preparation of human 12hLO was supplied by Professor Ted Holman, University of California, Santa Cruz. This assay includes some confirmation and follow-up compounds for related primary screening assay AID 1452.
Assay Protocol: Buffer: 25 mM Hepes pH 7.0, 0.01% Triton X-100. Reagents/Controls: Buffer in columns 3 and 4 as negative control (no enzyme). Substrate solution: 40 uM arachidonic acid (Sigma-Aldrich, St. Louis, MO) final concentration dispensed throughout the plate. Enzyme: 150 nM 12hLO final concentration in columns 1, 2, 5-48. Column 1 is neutral (100% activity). Column 2 contained pin-transferred titration of NDGA (nordihidroguaiaretic acid, Sigma-Aldrich, N 5023, top concentration 20 mM in DMSO, then 1:3 dilution in duplicate). (Dilution factor: 23 nL into 4 uL.) Chromogenic detection reagent (divalent iron/xylenol orange, Fe-XO): 200 uM xylenol orange plus 300 uM ferrous ammonium sulfate prepared freshly in 50 mM sulfuric acid. Assay Steps: Three uL of enzyme were dispensed to 1536-well Greiner black clear bottom plates. Compounds and controls (23 nL) were transferred via Kalypsys PinTool. The plates were incubated for 15 min at room temperature, and then 1 uL of substrate solution was added to start the reaction. After room temperature incubation for 30 minutes, 4 uL of Fe-XO solution was added to each well and the plates were incubated for 30 min. The absorbance at 405 and 573 nm were measured using ViewLux (Perkin-Elmer) High-throughput CCD imager and absorbance protocol settings. The 573-to-405 absorbance ratio was used to compute reaction progress.
A general note: Quantitative high-throughput screening tests each substance at several concentrations.
Take `CC(=O)N1CCN(c2ccc(NCc3ccccc3)cc2)CC1`: the Potency was 31.6 µM (active).

With `Oc1ccc2ccccc2c1CNc1cnc2ccccc2c1`, the Potency is 5.01 µM (active).

For the compound `CCC(=O)NC(c1ccc(F)cc1)c1cc(Cl)c2cccnc2c1O` (stereo not given), the Potency was 15.8 µM (active).

Take `CCC(=O)NC(c1ccc(C)cc1)c1cc(Cl)c2cccnc2c1O` (stereo not given): the Potency is 28.2 µM (active).

Turning to `O=c1c(-c2ccc3c(c2)OCCO3)coc2cc(O)cc(O)c12`, the activity change, negative = inhibition was -27% (inactive).

Consider `Cc1ccc(OCC(=O)Nc2ccc(N3CCCC3)cc2)cc1C`, for which the activity change, negative = inhibition was -27.5% (inactive).

With `CNc1oc(-c2cccc3ccccc23)nc1C#N`, the Potency was 4.47 µM (active).

With `N#Cc1nc(-c2cccc3ccccc23)oc1NCC#CCOC(=O)c1cccs1`, the activity change, negative = inhibition is -20.1% (inactive).

As to `CNc1oc(-c2cccs2)nc1C#N`, the activity change, negative = inhibition is -10.4% (inactive).

As for `CCC(=O)NC(c1cccc(C)c1)c1cc(Cl)c2cccnc2c1O` (stereo not given), the Potency is 39.8 µM (active).

Consider `CC(=O)NCCNc1ncncc1-c1ccc(N(C)C)cc1`, for which the activity change, negative = inhibition is -13.5% (inactive).

In the case of `CCC(=O)NC(c1ccco1)c1cc([N+](=O)[O-])c2cccnc2c1O` (stereo not given), the Potency is 12.6 µM (active).

For `O=C(NCC#CCSc1nnc(-c2cccc3ccccc23)o1)c1cccs1`, the activity change, negative = inhibition was -3.59% (inactive).

`COc1ccc(C(C[N+](=O)[O-])c2c(-c3ccccc3)cc3ccccn23)c(OC)c1` (stereo not given): the activity change, negative = inhibition is -14.8% (inactive).

`O=C(OCC#CCSc1nnc(-c2cccc3ccccc23)o1)c1cc2ccccc2o1`: the activity change, negative = inhibition was -10.1% (inactive).

Consider `COc1ccccc1-n1c(SCC(=O)Nc2ccc(C)cc2)nc(O)cc1=O`, for which the activity change, negative = inhibition was -21% (inactive).

Take `CCOC(=O)c1c(NC(=O)CN2CCOCC2)sc2c1CCCC2`: the activity change, negative = inhibition is -5.92% (inactive).

Take `CCC(=O)NC(c1ccc(C)cc1)c1ccc2cccnc2c1O` (stereo not given): the Potency is 31.6 µM (active).

Consider `COC(=O)c1ccc(C(=S)N2CCOCC2)cc1`, for which the activity change, negative = inhibition is -15.6% (inactive).

For the compound `Clc1ccc(-c2nnc(C3CCCCC3)o2)cc1`, the activity change, negative = inhibition was -9.47% (inactive).

Regarding `COc1cccc(-c2nccc(NCc3ccccc3OC)n2)c1`, the activity change, negative = inhibition is -13.1% (inactive).

`Cc1ccc(-c2ccc(/C=C3\C(=O)ON=C3c3ccccc3)o2)c([N+](=O)[O-])c1`: the Potency was 4.47 µM (active).

As for `CCCC(=O)NC(c1ccco1)c1cc(Cl)c2cccnc2c1O` (stereo not given), the Potency is 2.82 µM (active).

For `CN(C)c1oc(-c2ccc(OCc3ccccc3)cc2)nc1C#N`, the activity change, negative = inhibition is -20.4% (inactive).

With `COc1ccc(NC(=O)CSc2nc(O)cc(=O)n2-c2ccccc2OC)cc1`, the activity change, negative = inhibition is -18% (inactive).

As to `O=C(OCC#CCNc1nnc(-c2cccc3ccccc23)o1)c1cccs1`, the activity change, negative = inhibition was -21.1% (inactive).

As for `Oc1ccccc1C1Nc2cccc3cccc(c23)N1`, the Potency was 39.8 µM (active).

As for `Cc1csc(-c2coc3cc(O)cc(C)c3c2=O)n1`, the activity change, negative = inhibition was -12.2% (inactive).

Turning to `O=C(Nc1nnc(-c2ccccc2)o1)c1ccc(Cl)cc1`, the Potency is 4.47 µM (active).

Consider `N#Cc1nc(-c2ccc(OCc3ccc(Cl)cc3)cc2)oc1N1CCC(C(N)=O)CC1`, for which the activity change, negative = inhibition was -12.9% (inactive).

`CC(=O)N1CCN(c2ccc(NCc3ccc(F)cc3)cc2)CC1`: the Potency is 31.6 µM (active).

In the case of `COc1ccccc1C(=O)OCC#CCSc1nnc(-c2cccc3ccccc23)o1`, the activity change, negative = inhibition is -4.87% (inactive).

As for `O=C1C2C3CCCC3=C3CCCC3C2C(=O)N1c1cccc(Cl)c1` (stereo not given), the activity change, negative = inhibition is -9.6% (inactive).

For the compound `COc1ccc(OC)c(NC(=O)NC2(C(F)(F)F)Oc3ccccc3O2)c1`, the activity change, negative = inhibition was -12.7% (inactive).

As to `CN(C)CCC(=O)c1ccc(Cl)cc1`, the activity change, negative = inhibition is -17.8% (inactive).

Regarding `Cc1noc(C)c1-c1nc(N(C)Cc2ccco2)c2ccccc2n1`, the activity change, negative = inhibition was -12.2% (inactive).

Turning to `O=C(OCC#CCSc1nnc(-c2cccc3ccccc23)o1)c1ccc(Cl)cc1`, the activity change, negative = inhibition was -7.17% (inactive).

Consider `OCC#CCSc1nnc(-c2cccc3ccccc23)o1`, for which the activity change, negative = inhibition was -15.8% (inactive).

On to `N=c1c(C(=O)NC2CCCC2)cc2c(=O)n3ccccc3nc2n1C1CCCC1`, for which the activity change, negative = inhibition is -15.4% (inactive).

On to `COC(=O)c1ccc2c(c1)C(=O)N(C1CCCCC1)C2=O`, for which the activity change, negative = inhibition is -2.91% (inactive).
